Only some compounds are listed: those with a hit (about 3.1% of all), similar ones and a draw of the others.
Wnt bcat act: activates Wnt/beta-catenin signaling in a reporter cell assay. activation, % at 9.35 µM. activator, plate reader. 300,000 tested, 1.2% active. AID 743398; in the data active = activation above about 30%, passing the limit was not always enough; inconclusive = no clear call, values can overlap the other calls;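 note: 0% = neutral control wells and 100% = positive control wells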
Rtt109 Vps75: blocks Candida albicans Rtt109/Vps75 acetyltransferase activity | inhibition, % at 34.9 µM | 330,000 tested, 0.16% active | AID 540336 | Q5AAJ8 | purified Rtt109/Vps75, ThioGlo CoA-SH fluorescence, 4 h;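 active = inhibition of at least 50% in every replicate; inconclusive = best replicate reaches 50% inhibition but some replicates fall short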
Target sequence (Q5AAJ8 whole entry, looked up): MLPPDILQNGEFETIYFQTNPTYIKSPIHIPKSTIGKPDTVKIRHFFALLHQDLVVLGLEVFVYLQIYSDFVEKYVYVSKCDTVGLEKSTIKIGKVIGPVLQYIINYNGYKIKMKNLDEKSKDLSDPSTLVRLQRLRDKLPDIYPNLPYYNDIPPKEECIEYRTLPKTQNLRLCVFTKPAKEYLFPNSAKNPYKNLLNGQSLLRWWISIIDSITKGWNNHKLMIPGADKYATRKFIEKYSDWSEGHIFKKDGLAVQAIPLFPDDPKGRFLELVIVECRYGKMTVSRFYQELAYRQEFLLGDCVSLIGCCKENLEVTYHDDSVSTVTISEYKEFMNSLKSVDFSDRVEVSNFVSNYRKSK
MITF act: increases MITF-driven TRPM1 promoter luciferase signal; 300,000 tested, 0.75% active; SK-MEL-5 TRPM1-promoter luciferase, 24 h; % of positive control, neutral wells = 0; activation, % at 12.5 µM; AID 588334;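 active = mean activation of at least 80% with every replicate also reaching 80%; inconclusive = mean reaches 80% but some replicate falls short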;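 note: 0% = neutral control wells and 100% = parthenolide positive control wells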
esBAF inh: inhibitors of esBAF chromatin remodeling in mouse ES cells; Bmi1-luciferase knock-in reporter, 24 h; 100% = twice the neutral-well signal; reporter increase, % at 12.5 µM; 350,000 tested, 2% active; in the data active = activation above about 40%; inconclusive = no clear call, values can overlap the other calls;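 note: 0% = median of the plate's neutral control wells and 100% = double that signal; a rise in the Bmi1 reporter signal indicates esBAF inhibition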
Statin myotox sup: protects C2C12 myotubes from simvastatin toxicity. ATP luminescence, 48 h; scaled: DMSO 0, geranylgeraniol control 100. rescue of ATP level, % at 7.49 µM. 330,000 tested, 0.78% active. AID 602340;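 active = mean ATP rescue above about 67%, or every replicate alone reaching that limit, limit read from the data, passing the limit was not always enough; inconclusive = no clear call, values can overlap the other calls; inactive = mean under the limit and some replicate under it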;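 note: myotubes were challenged with 10 µM simvastatin during compound exposure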
Numbers without * were called inactive; ? = inconclusive; nt = no result shown.

SMILES	Wnt bcat act	Rtt109 Vps75	MITF act	esBAF inh	Statin myotox sup
Clc1ccc(COn2nnc3ccccc32)c(Cl)c1	22	7	99*	?	nt
CCC(=O)N(C)C[C@H]1Oc2cc(C#CCC(C)C)ccc2S(=O)(=O)N([C@@H](C)CO)C[C@H]1C	nt	nt	nt	3	-30
COc1cc(OC)cc(-c2nc(-c3ccccc3)no2)c1	-2	-6	45	48*	-8
C(=N\Nc1nc(-c2ccccc2)cs1)/c1cccs1	56*	10	51	nt	nt
COc1ccc(C(=O)Cc2ccc(OC)c(OC)c2)cc1	21	2	44	42*	9
O=C(CCNC(=O)c1ccccc1Cl)Nc1nc2ccc(F)cc2s1	18	-5	50	52*	3
Cc1ccc(S(=O)(=O)N(C)C[C@@H]2Oc3ccc(NS(=O)(=O)c4ccc(F)cc4)cc3C(=O)N([C@@H](C)CO)C[C@H]2C)cc1	nt	nt	nt	1	27
Cc1cccc(NC(=S)NNC(=O)c2sccc2C)c1	nt	-1	21	42*	-1
CCC/C(=C1/c2ccccc2C(=O)N1c1ccccc1)c1ccc2[nH]ccc2c1	-7	8	-25	-14	-9
CCOC(=O)c1sc(NC(=O)c2cc3ccccc3o2)nc1C	12	4	-39	nt	nt
COc1ccccc1NC(=O)COC(=O)c1c(C)nn(-c2ccccc2)c1C	-2	3	100*	59*	8
CCOC(=O)CC(=O)Nc1cc(Cl)ccc1O	nt	4	-3	0	84*
C[C@H](CO)N1C[C@H](C)[C@H](CN(C)C(=O)C2CCCCC2)OCCCC[C@H](C)Oc2ccc(NC(=O)NC3CCCCC3)cc2C1=O	nt	nt	nt	3	3
COc1cccc(S(=O)(=O)N[C@@H]2CC[C@@H](CCn3cc(-c4ccccn4)nn3)O[C@H]2CO)c1	nt	nt	nt	6	-3
COc1ccc(-c2ccc(-c3nnn(CC(C)=O)n3)cc2)cc1	nt	0	50	22	7
CCOC(=O)N1CCN(C(=O)C(c2ccccc2)c2ccccc2)CC1	nt	8	-6	1	115*
CC1(C)CC(=O)c2cnc(N3CCc4ccccc43)nc2C1	39*	2	nt	nt	nt
O=C(C[C@@H]1C=C[C@H](NC(=O)c2ccncc2)[C@H](CO)O1)Nc1ccc(-c2ccccc2)cc1	nt	nt	nt	7	1
Cc1ccc(S(=O)(=O)N[C@H]2C=C[C@H](CC(=O)NCCN3CCCCC3)O[C@@H]2CO)cc1	nt	nt	nt	-4	-9
CO[C@H]1CN(C)C(=O)c2ccc(NS(=O)(=O)c3ccc(Cl)cc3)cc2OC[C@@H](C)N(C)C[C@@H]1C	nt	nt	nt	7	-4
COc1ccc(C(=O)CCNc2cccc(Cl)c2)cc1	69*	1	74	nt	nt
CCNC(=O)C[C@H]1CC[C@@H]2[C@@H](COc3ccc(NS(C)(=O)=O)cc3C(=O)N2C)O1	nt	nt	nt	-5	3
c1ccc(CSc2nnc(-c3cccs3)o2)cc1	nt	5	134*	47*	-3
COc1ccccc1CNC(=O)C[C@H]1CC[C@@H]2[C@H](COc3ccc(NC(=O)Nc4ccc(F)c(F)c4)cc3C(=O)N2C)O1	nt	nt	nt	3	3
Cc1ccccc1NC(=O)c1ccc(CSc2ncccn2)cc1	4	-5	35	46*	9
SMILES	Wnt bcat act	Rtt109 Vps75	MITF act	esBAF inh	Statin myotox sup
CCCN1C[C@@H](C)[C@@H](OC)CN(C)C(=O)c2cc(NC(=O)C3CC3)ccc2OC[C@H]1C	nt	nt	nt	-2	2
CCC(=O)Nc1ccc2c(c1)C(=O)N(C)C[C@H](OC)[C@@H](C)CN(C(=O)COC)[C@@H](C)CO2	nt	nt	nt	-2	12
Cc1ccc(S(=O)(=O)Nc2ccc3c(c2)CC(=O)N([C@H](C)CO)C[C@@H](C)[C@H](CN(C)Cc2ccc(Cl)c(Cl)c2)O3)cc1	nt	nt	nt	1	103*
COc1ccc(N2C(=O)c3ccccc3NC2c2ccc(OC)c(COc3ccccn3)c2)cc1 (configuration not stated)	28	9	28	nt	nt
Cc1ccc(NC(=O)c2cnccn2)c(Br)c1	13	9	71	52*	-3
Cc1ccc(S(=O)(=O)N(C)C[C@H]2Oc3ccc(NC(=O)Nc4c(C)noc4C)cc3CC(=O)N([C@H](C)CO)C[C@@H]2C)cc1	nt	nt	nt	-7	-2
O=C(Nc1nc(-c2ccc(Cl)s2)cs1)c1cccs1	nt	2	41	69*	-20
O=c1c2ccccc2sn1-c1cc(S(=O)(=O)N2CCOCC2)ccc1N1CCCC1	nt	7	-16	-5	-16
Cc1noc(C)c1NC(=O)N(C)C[C@H]1Oc2ccc(NS(=O)(=O)c3cccs3)cc2CC(=O)N([C@H](C)CO)C[C@@H]1C	nt	nt	nt	3	-1
COc1cccc(/C=C2/Sc3ccc(C(=O)NCCN4CCCC4)cc3NC2=O)c1	-1	55*	-85	-6	7

Source: PubChem (Broad Institute)
